Compounds without any hit were thinned out: in the full panel of roughly 83,000, 20% have a hit.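 In brief: 96-well plates, 48 h treatment, single concentration, percent growth endpoint.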 Calls of active or inactive are those of the source. The calls were made as follows: active = growth percent below 10; inactive = the rest.
These molecules were tested on NCI-H322M lung (assay: NCI-60 one-dose screen, 48 h (100 = growth as untreated, 0 = no growth, -100 = all killed)). Details: 10 µM unless noted.

**Q.** With `C=C1C(=O)O[C@H]2[C@H]1CC/C(COC(=O)NCCc1c[nH]c3ccccc13)=C\CC[C@@]1(C)O[C@@H]21` as the molecule, how does the growth read?
**A.** 83.2% (inactive)

**Q.** With `C/C(=N\Nc1cc(C)c2ccccc2n1)c1ccccn1` as the molecule, how does the growth read?
**A.** -2.12% (active)

**Q.** Which growth does the source give for `COC(=O)CNc1nc(N(C)O)nc(N(C)O)n1` here?
**A.** 54.6% (inactive)

**Q.** How did the growth turn out when `Cc1ccc(-c2nc([P+](c3ccccc3)(c3ccccc3)c3ccccc3)c(N3C[C@H]4C[C@H](C3)c3cccc(=O)n3C4)o2)cc1` was run?
**A.** 94.3% (inactive)

**Q.** With `COC(=O)[C@]12CC[C@@H](C)[C@H](C)[C@@H]1C1=CC[C@@H]3[C@@]4(C)CC(=O)[C@H](OC(=O)c5ccco5)[C@@]5(C)COC(=C45)C[C@@]3(C)[C@]1(C)CC2` as the molecule, how does the growth read?
**A.** 53.7% (inactive)

**Q.** How did the growth turn out when `COc1ccc(/C=C/C(=O)NCC(C)O)cc1` (stereo not drawn) was run?
**A.** 94.5% (inactive)

**Q.** For `Cc1nn(-c2ccc(Cl)cc2)c(=O)n1CCn1cnc2ccccc21`, which growth is on record?
**A.** 96.8% (inactive)

**Q.** `CN1CCN(CCOc2ccc(-c3cnc4c(-c5ccccc5F)cnn4c3)cc2)CC1` was tested. Which growth did it give?
**A.** 57.9% (inactive)

**Q.** How did the growth turn out when `O=C(NO)c1ccc(Cn2c(=O)n(-c3ccccc3)c(=O)c3ccccc32)cc1` was run?
**A.** 38.8% (inactive)

**Q.** With `COc1cccc2c1C(=O)c1c(O)c3c(c(O)c1C2=O)C[C@@](O)(C(=O)CO)C[C@@H]3OC1C[C@H](N)[C@H](O)[C@H](C)O1` (stereo partly drawn) as the molecule, how does the growth read?
**A.** -2.94% (active)

**Q.** How did the growth turn out when `CCC(CC)C(=O)OC(C)COc1ccc(C(C)(C)C)cc1` (stereo not drawn) was run?
**A.** 109% (inactive)

**Q.** How did the growth turn out when `Nc1ccc(Cl)cn1` was run?
**A.** 104% (inactive)

**Q.** For `CN1CCN(CCOc2ccc(-c3cnc4c(-c5cccc(F)c5)cnn4c3)cc2)CC1`, which growth is on record?
**A.** 89.8% (inactive)

**Q.** With `CCCC1CCCCN1C(=O)OCC(C)C` (stereo not drawn) as the molecule, how does the growth read?
**A.** 104% (inactive)

**Q.** With `O=S(=O)(NCCNc1cc(-c2cn(-c3ccccc3)nc2-c2cccc(O)c2)ccn1)c1cccc(F)c1` as the molecule, how does the growth read?
**A.** 56.2% (inactive)

**Q.** With `Cc1cccc(C)c1NC(=O)CSC(=S)N1CCCCC1` as the molecule, how does the growth read?
**A.** 82.7% (inactive)

**Q.** `O=C(/C=C/c1cccc(O)c1)c1ccccc1O` was tested. Which growth did it give?
**A.** 98.4% (inactive)

**Q.** For `O=C(NO)c1ccc(Cn2c(=O)n(CCc3ccc(O)cc3)c(=O)c3ccccc32)cc1`, which growth is on record?
**A.** 80.4% (inactive)

**Q.** How did the growth turn out when `COc1ccc(O)c(-c2cc(-c3ccc(Cl)cc3)c(C#N)c(=O)[nH]2)c1` was run?
**A.** 101% (inactive)

**Q.** How did the growth turn out when `CCC(=O)c1c(C)[nH]c(C)c1C` was run?
**A.** 94.6% (inactive)

**Q.** `COc1cc(-c2cc3ncccc3c3nc(OCCN(C)C)c4cccnc4c23)cc(OC)c1OC` was tested. Which growth did it give?
**A.** 17.9% (inactive)

**Q.** For `O=C(/C=C/c1cccc2ccccc12)Nc1ncc(Cc2ccccc2)s1`, which growth is on record?
**A.** 12.5% (inactive)

**Q.** With `CC(C)/C=C/CC[C@](C)(O)[C@H]1CC[C@]2(C)[C@@H]1CC[C@@H]1[C@@]3(C)C/C(=C/c4cccc(C(F)(F)F)c4)C(=O)C(C)(C)[C@@H]3CC[C@]12C` as the molecule, how does the growth read?
**A.** 105% (inactive)

**Q.** For `O=C(NCN1C(=O)c2cccc3cccc(c23)C1=O)N1CCC(Cc2ccccc2)CC1`, which growth is on record?
**A.** 105% (inactive)

**Q.** `COc1cnc2c(c1)C(=O)c1c-2n(CCCNCCN2CCOCC2)c(=O)c2cc([N+](=O)[O-])ccc12` was tested. Which growth did it give?
**A.** 6.04% (active)

**Q.** With `CCCCCCCC(=O)SCC/C=C/[C@@H]1CC(=O)NCc2cccc(n2)CN(Cc2ccc3ccccc3c2)CC(=O)N[C@@H](C(C)C)C(=O)O1` as the molecule, how does the growth read?
**A.** 40% (inactive)

**Q.** `Fc1ccc2nc(-c3cc(-c4ccc5c(c4)OCO5)n[nH]3)[nH]c2c1` was tested. Which growth did it give?
**A.** 64.9% (inactive)

**Q.** With `Cn1cc(-c2nc(-c3cn(C)c4ncccc34)cs2)c2cc(F)ccc21` as the molecule, how does the growth read?
**A.** 57% (inactive)

**Q.** Which growth does the source give for `NCCn1cc(-c2nc(-c3c[nH]c4ncccc34)cs2)c2ccccc21` here?
**A.** 74.6% (inactive)

**Q.** With `COc1ccc(-c2cc(-c3c(C)oc4cc5occc5c(OC)c4c3=O)nc(N)c2C#N)cc1OC` as the molecule, how does the growth read?
**A.** 81.2% (inactive)

**Q.** `CN(C)c1ccc(N)c2ccccc12` was tested. Which growth did it give?
**A.** 58.7% (inactive)

**Q.** `CN(C)CCCCC(C(=O)CBr)(c1ccccc1)c1ccccc1` was tested. Which growth did it give?
**A.** 74.5% (inactive)

**Q.** `O=C1Nc2ccccc2/C1=C/c1cn(CCCn2c3ccccc3c(=O)c3ccccc32)c2ccccc12` was tested. Which growth did it give?
**A.** 86.8% (inactive)

**Q.** `C=C(C)[C@@H]1CC[C@]2(C=NCCCNCCCCNCCCN)CC[C@]3(C)[C@H](CC[C@@H]4[C@@]5(C)CCCNC(C)(C)[C@@H]5CC[C@]43C)[C@@H]12` was tested. Which growth did it give?
**A.** 100% (inactive)

**Q.** Which growth does the source give for `CCCCn1c(-c2ccc(O)cc2)cn2c3c(=O)[nH]c(=O)n(C)c3nc12` here?
**A.** 119% (inactive)

**Q.** How did the growth turn out when `Cc1nn(-c2ccc(Br)cc2)c2nc3[nH]c(=O)[nH]c(=O)c3nc12` was run?
**A.** 119% (inactive)

**Q.** `Cc1cc2nc3c4cc(N)ccc4n(CCN(C)C)c3nc2cc1C` was tested. Which growth did it give?
**A.** 7.13% (active)

**Q.** Which growth does the source give for `COc1ccc(-c2nc3c(c(C)nn3-c3ccc(F)cc3)c(=O)[nH]2)cc1` here?
**A.** 78.7% (inactive)

From PubChem BioAssay (NCI)
